What all share (assay): yeast three-hybrid, YBZ-1, SC-Leu-His + 0.5 mM 3-AT, 4 days
What all share (settings): tags: N-Gal4 AD-HA kept; label: inside an RPR1-promoter hybrid RNA with tandem MS2 sites; ssRNA

One assay deals with PUM1 PUF domain R5-KRQ (Homo sapiens, UniProt Q14671 828-1176, C1007K). In outline:
(§1)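 The interaction score is the log change in how often each variant appears, from input to selection. Frequencies came from PCR-amplified, Illumina-sequenced repeat regions of Pumilio-1 PUF domain libraries grown in strain YBZ-1 (LexA–MS2 coat fusion, HIS3 reporter) alongside matching RNA elements. Input plates were SC-Leu and selection plates were SC-Leu-His + 0.5 mM 3-AT, each for four days, and the log2 calculation used a pseudocount of 1 where a variant was absent.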

The next assay concerns the target PUM1 PUF domain R5-GRN (Homo sapiens, UniProt Q14671 828-1176, C1007G;Q1011N). In outline:
as §1

For another assay, the target named is PUM1 PUF domain R4-EYA (Homo sapiens, UniProt Q14671 828-1176, N971E;H972Y;Q975A). The gist of the method:
as §1

The target of the next assay is PUM1 PUF domain R5-TRF (Homo sapiens, UniProt Q14671 828-1176, C1007T;Q1011F). In outline:
as §1

The next assay has as its target PUM1 PUF domain R7-RTM (Homo sapiens, UniProt Q14671 828-1176, S1079R;N1080T;E1083M). In outline:
as §1

The next assay concerns the target PUM1 PUF domain R3-GRL (Homo sapiens, UniProt Q14671 828-1176, C935G;Q939L). In outline:
as §1

Another assay has as its target PUM1 PUF domain R3-ACR (Homo sapiens, UniProt Q14671 828-1176, C935A;R936C;Q939R). The gist of the method:
as §1

The next assay concerns the target PUM1 PUF domain R8-RGW (Homo sapiens, UniProt Q14671 828-1176, N1122R;Y1123G;Q1126W). In outline:
as §1

The next assay has as its target T1, PUM1 PUF domain R6-HWL (Homo sapiens, UniProt Q14671 828-1176, N1043H;Y1044W;Q1047L).
T1 sequence: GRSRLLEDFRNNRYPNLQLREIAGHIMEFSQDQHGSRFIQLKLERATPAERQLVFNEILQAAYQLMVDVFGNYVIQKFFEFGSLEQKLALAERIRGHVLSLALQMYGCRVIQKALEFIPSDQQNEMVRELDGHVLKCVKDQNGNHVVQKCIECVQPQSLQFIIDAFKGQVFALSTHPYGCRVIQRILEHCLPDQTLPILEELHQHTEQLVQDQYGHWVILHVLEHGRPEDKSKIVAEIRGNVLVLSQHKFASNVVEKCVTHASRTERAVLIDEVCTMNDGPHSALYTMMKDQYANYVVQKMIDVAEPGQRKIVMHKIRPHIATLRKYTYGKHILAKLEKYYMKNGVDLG
The gist of the method:
as §1

For the next assay, the target named is PUM1 PUF domain R1-RKD (Homo sapiens, UniProt Q14671 828-1176, S863R;R864K;Q867D). The gist of the method: as §1

Regarding “GGCUAGAACUAGUGGAUCCCCCGGCGCCCGGCGGCUCGAGCCCGGGUAAGUGUGAAUAGUCUGCAUGCCGCCGGGCGCCAUGCCUGCAGGUCGACUCUAGAAAACAUG”, the binding signal in the assay with PUM1 PUF domain R5-KRQ was 0.49 log2 enrichment (interaction score); in the assay with PUM1 PUF domain R5-GRN, 2.92 log2 enrichment (interaction score).
The like results for “GGCUAGAACUAGUGGAUCCCCCGGCGCCCGGCGGCUCGAGCCCGGGUAAGUGUCAAUAGUCUGCAUGCCGCCGGGCGCCAUGCCUGCAGGUCGACUCUAGAAAACAUG” were, in that order, 5.21 log2 enrichment (interaction score) and 1.4 log2 enrichment (interaction score).
Turning to “GGCUAGAACUAGUGGAUCCCCCGGCGCCCGGCGGCUCGAGCCCGGGUAAGUGUACAUAGUCUGCAUGCCGCCGGGCGCCAUGCCUGCAGGUCGACUCUAGAAAACAUG”, the binding signal with PUM1 PUF domain R4-EYA was 0.75 log2 enrichment (interaction score).
Turning to “GGCUAGAACUAGUGGAUCCCCCGGCGCCCGGCGGCUCGAGCCCGGGUAAGUGUUAAUAGUCUGCAUGCCGCCGGGCGCCAUGCCUGCAGGUCGACUCUAGAAAACAUG”, the binding signal in the assay with PUM1 PUF domain R5-TRF is 3.8 log2 enrichment (interaction score); with PUM1 PUF domain R5-GRN, 3.83 log2 enrichment (interaction score).
For the sequence “GGCUAGAACUAGUGGAUCCCCCGGCGCCCGGCGGCUCGAGCCCGGGUAAGUCUAAAUAGUCUGCAUGCCGCCGGGCGCCAUGCCUGCAGGUCGACUCUAGAAAACAUG”, the binding signal with PUM1 PUF domain R7-RTM is 0.72 log2 enrichment (interaction score).
As to “GGCUAGAACUAGUGGAUCCCCCGGCGCCCGGCGGCUCGAGCCCGGGUAAGUGUAAUUAGUCUGCAUGCCGCCGGGCGCCAUGCCUGCAGGUCGACUCUAGAAAACAUG”, the binding signal was 0.66 log2 enrichment (interaction score) with PUM1 PUF domain R3-GRL and 3.08 log2 enrichment (interaction score) with PUM1 PUF domain R3-ACR.
For “GGCUAGAACUAGUGGAUCCCCCGGCGCCCGGCGGCUCGAGCCCGGGUAAGUGUAAAUAGUCUGCAUGCCGCCGGGCGCCAUGCCUGCAGGUCGACUCUAGAAAACAUG”, the binding signal was 2.89 log2 enrichment (interaction score) with PUM1 PUF domain R5-KRQ; 2.47 log2 enrichment (interaction score) with PUM1 PUF domain R8-RGW; 6.48 log2 enrichment (interaction score) with PUM1 PUF domain R6-HWL; 3.08 log2 enrichment (interaction score) with PUM1 PUF domain R5-TRF; 2.71 log2 enrichment (interaction score) with PUM1 PUF domain R3-GRL; 0.84 log2 enrichment (interaction score) with PUM1 PUF domain R3-ACR. Further, the binding signal was 3.37 log2 enrichment (interaction score) with PUM1 PUF domain R5-GRN and 2.34 log2 enrichment (interaction score) in the assay with PUM1 PUF domain R4-EYA.
Regarding “GGCUAGAACUAGUGGAUCCCCCGGCGCCCGGCGGCUCGAGCCCGGGUAAGUGUAUAUAGUCUGCAUGCCGCCGGGCGCCAUGCCUGCAGGUCGACUCUAGAAAACAUG”, in the assay with PUM1 PUF domain R4-EYA, the binding signal was 3.44 log2 enrichment (interaction score).
For “GGCUAGAACUAGUGGAUCCCCCGGCGCCCGGCGGCUCGAGCCCGGGUAAGUGUAAAUUGUCUGCAUGCCGCCGGGCGCCAUGCCUGCAGGUCGACUCUAGAAAACAUG”, in the assay with PUM1 PUF domain R1-RKD, the binding signal was 2.73 log2 enrichment (interaction score).
Consider “GGCUAGAACUAGUGGAUCCCCCGGCGCCCGGCGGCUCGAGCCCGGGUAAGUGUAAGUAGUCUGCAUGCCGCCGGGCGCCAUGCCUGCAGGUCGACUCUAGAAAACAUG”, for which the binding signal with PUM1 PUF domain R3-ACR was 4.11 log2 enrichment (interaction score).
For the sequence “GGCUAGAACUAGUGGAUCCCCCGGCGCCCGGCGGCUCGAGCCCGGGUAAGUUUAAAUAGUCUGCAUGCCGCCGGGCGCCAUGCCUGCAGGUCGACUCUAGAAAACAUG”, the binding signal with PUM1 PUF domain R7-RTM is 2.58 log2 enrichment (interaction score).

The values above are taken from article PMC8384837, “Expanding the binding specificity for RNA recognition by a PUF domain”.
